# Assay results from PubChem BioAssay (NCATS).
# “And” between values parts separate entries of the source, which are not always exact repeats. Equal values may be shown once. A number with no mark means an inactive call. Inconclusive results are not listed. A call without a number means that no potency is given here. The source made the active and inactive calls. Unless noted, the call rests on the fitted dose curve; in most records, active means well fitted curve in the direction sought with a large enough effect; inconclusive means small, poorly fitted or top-dose-only effect, or another doubt; inactive means no such curve, though single readings can be large; an effect the other way counts as inactive or inconclusive.
# Assays:
# [1] = biological target: Calcium and integrin-binding protein 1 (Homo sapiens) (UniProt Q99828); assay: Primary qHTS for Identification of Calcium Integrin Binding Protein 1 (CIB1) Competitor (AID 1508620); further: potency means the concentration at half of the fitted maximal effect;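 on activity change, negative = inhibition: GST tagged CIB1 binding a fluorescein labelled alphaIIb integrin peptide tracer; top concentration of the series differs between compounds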
# Sequence of Calcium and integrin-binding protein 1 (Homo sapiens) (Q99828 whole entry, looked up): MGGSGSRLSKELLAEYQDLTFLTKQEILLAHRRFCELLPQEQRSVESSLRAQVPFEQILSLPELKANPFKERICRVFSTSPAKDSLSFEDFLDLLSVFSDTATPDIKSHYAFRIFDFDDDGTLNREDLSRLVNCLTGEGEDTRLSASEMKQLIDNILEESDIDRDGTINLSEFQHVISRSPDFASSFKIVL
# Procedure, shortened: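 Fluorescence polarization competition: GST-tagged CIB1 (1 uM final) preincubated with compound 15 min at room temperature, then FITC-labelled alphaIIb peptide (100 nM final) added. After 15 min at room temperature, polarization read at Ex 480/Em 540.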
# [2] = Validation qHTS assay for inhibitors of Activation Induced Cytidine Deaminase (AID): UDG Counterscreen signal (AID 1347427)
# Procedure, shortened: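 Counterscreen read of UDG activity (2 U/mL, 4/3x) in the FRET deamination format with AID (1 uM, 4/3x), DJC20/DJC23 substrates (250 nM, 4x), 4 h at room temperature. NaOH stop, fluorescence at 560 ex/665 em.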
# [3] = biological target: Single-stranded DNA cytosine deaminase (Homo sapiens) (UniProt Q9GZX7); assay: Validation qHTS assay for inhibitors of Activation Induced Cytidine Deaminase (AID): AID signal (AID 1347429)
# Sequence of Single-stranded DNA cytosine deaminase (Homo sapiens) (Q9GZX7 whole entry, looked up): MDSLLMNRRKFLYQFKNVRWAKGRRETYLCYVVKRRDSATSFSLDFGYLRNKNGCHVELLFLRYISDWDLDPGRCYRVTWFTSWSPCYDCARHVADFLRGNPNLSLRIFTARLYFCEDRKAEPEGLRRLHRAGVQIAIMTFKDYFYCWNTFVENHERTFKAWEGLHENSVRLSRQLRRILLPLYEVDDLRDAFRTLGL
# Procedure, shortened: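 In this coupled qHTS, AID deaminates a FRET-labelled ssDNA substrate in the presence of UDG over 4 hr at room temperature. Compounds span up to 114 uM final.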
# [4] = Primary qHTS for small molecule stabilizers of the endoplasmic reticulum resident proteome: Secreted ER Calcium Modulated Protein (SERCaMP) assay (AID 1508630)
# Procedure, shortened: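 GLuc-SERCaMP-expressing SH-SY5Y cells, pretreated 16 h with compound, are challenged with thapsigargin to empty ER calcium stores; after 4 h, coelenterazine is added directly to the medium and luminescence is imaged.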
# Papain (Carica papaya) = Papain (Carica papaya) (UniProt P00784); assay: Primary qHTS assay for inhibitors of the protease papain (AID 1645873);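 further: papain turnover of Z-FR-AMC read as the AMC fluorescence gain over 10 min; series mostly up to about 50 µM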
# Sequence of Papain (Carica papaya) (P00784 whole entry, looked up): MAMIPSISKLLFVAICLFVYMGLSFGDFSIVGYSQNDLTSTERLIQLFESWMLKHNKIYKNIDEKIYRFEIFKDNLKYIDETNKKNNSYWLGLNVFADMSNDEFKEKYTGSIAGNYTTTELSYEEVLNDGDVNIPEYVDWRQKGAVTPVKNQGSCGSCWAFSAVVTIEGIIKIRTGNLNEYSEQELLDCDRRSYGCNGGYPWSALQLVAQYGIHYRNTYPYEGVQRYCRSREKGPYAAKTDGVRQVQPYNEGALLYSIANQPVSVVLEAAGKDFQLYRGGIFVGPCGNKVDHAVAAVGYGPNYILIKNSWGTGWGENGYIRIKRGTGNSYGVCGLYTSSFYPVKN
# [5] = biological target: Protein phosphatase 1D (Homo sapiens) (UniProt O15297); assay: RapidFire Mass Spectrometry qHTS Assay for Modulators of WT P53-Induced Phosphatase 1 (WIP1) (AID 1347424);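 further: amount of dephosphorylated VEPPL-S-QETFS peptide product formed by WIP1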; further: potency means the concentration at half of the fitted maximal effect; on activity change, negative = inhibition: series mostly up to about 63 µM
# Sequence of Protein phosphatase 1D (Homo sapiens) (O15297 whole entry, looked up): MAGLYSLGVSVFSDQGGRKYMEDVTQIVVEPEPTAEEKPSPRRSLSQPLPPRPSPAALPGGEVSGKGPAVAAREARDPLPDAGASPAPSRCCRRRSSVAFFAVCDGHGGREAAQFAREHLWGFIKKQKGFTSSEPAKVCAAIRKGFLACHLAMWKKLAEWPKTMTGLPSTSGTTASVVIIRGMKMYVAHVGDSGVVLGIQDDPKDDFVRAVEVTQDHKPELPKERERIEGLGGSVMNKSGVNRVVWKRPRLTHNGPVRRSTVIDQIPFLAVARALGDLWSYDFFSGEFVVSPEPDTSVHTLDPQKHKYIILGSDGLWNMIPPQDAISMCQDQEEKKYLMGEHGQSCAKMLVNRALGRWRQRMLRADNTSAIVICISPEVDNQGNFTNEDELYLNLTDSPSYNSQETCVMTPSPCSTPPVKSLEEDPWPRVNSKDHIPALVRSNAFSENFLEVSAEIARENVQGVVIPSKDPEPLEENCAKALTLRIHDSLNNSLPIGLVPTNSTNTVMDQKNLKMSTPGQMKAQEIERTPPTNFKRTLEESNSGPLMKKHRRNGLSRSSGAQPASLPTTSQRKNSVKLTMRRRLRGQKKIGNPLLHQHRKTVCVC
# Procedure, shortened: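 10 nM WIP1 preincubated with compounds 1 hr at room temperature in pH 7.5 Tris buffer with 30 mM MgCl2, 1 mM TCEP; 2 uM VEPPL-pS-QETFS phosphopeptide for 5 min, formic acid quench; dephosphorylated product quantified by RapidFire MS against labelled standard.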
# [6] = Primary qHTS for inhibitors of La Crosse Virus (LACV) - induced cell death in SH-SY5Y cells (AID 1508616);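 further: top concentration of the series differs between compounds; higher means more rescue of cells from virus-induced death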
# Procedure, shortened: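 Readout was luminescence from ATPLite 1step added after a 6-day LACV infection (0.01 MOI) of SH-SY5Y cells that had received pin-transferred compound 24 hr after seeding.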
# [7] = biological target: Cytochrome P450 2C9 (Homo sapiens) (UniProt P11712); assay: Cytochrome P450 family 2 subfamily C member 9 (CYP2C9) small molecule antagonists: luciferase biochemical (cell-free) qHTS assay (AID 1645842; active means well fitted curve in the direction sought with a large enough effect in the repeat runs; an effect the other way counts as inactive or inconclusive; further: potency means the concentration at half of the fitted maximal effect; nearly all actives have a fitted effect of over 55% in size)
# Sequence of Cytochrome P450 2C9 (Homo sapiens) (P11712 whole entry, looked up): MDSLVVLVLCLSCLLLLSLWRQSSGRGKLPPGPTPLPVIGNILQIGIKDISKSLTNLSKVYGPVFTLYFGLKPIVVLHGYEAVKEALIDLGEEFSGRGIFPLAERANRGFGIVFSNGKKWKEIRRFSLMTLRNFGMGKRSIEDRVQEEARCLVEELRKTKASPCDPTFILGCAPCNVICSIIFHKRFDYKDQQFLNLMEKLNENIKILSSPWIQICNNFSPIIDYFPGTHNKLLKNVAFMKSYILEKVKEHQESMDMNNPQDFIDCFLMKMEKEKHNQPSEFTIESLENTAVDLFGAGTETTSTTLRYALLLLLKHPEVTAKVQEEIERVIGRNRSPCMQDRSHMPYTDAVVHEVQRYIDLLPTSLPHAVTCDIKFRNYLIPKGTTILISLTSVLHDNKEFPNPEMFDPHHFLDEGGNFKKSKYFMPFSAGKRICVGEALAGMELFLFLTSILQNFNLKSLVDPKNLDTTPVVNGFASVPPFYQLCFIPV
# Procedure, shortened: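 Luminescence, after 20 min with luciferin detection reagent, reflected CYP2C9 turnover during a 1 h NADPH-driven reaction at 37C. Enzyme-substrate mix contained 0.4% bovine serum albumin and was preincubated with compound 10 min at room temperature.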
# [8] = Primary qHTS for inhibitors of nuclear receptor binding SET domain protein 2 (NSD2) in an isogenic RCH-ACV NSD2 p.E1099K mutant (9B) (AID 1645876); further: nearly all actives have a fitted effect of over 70% in size; further: potency means the concentration at half of the fitted maximal effect
# [9] = Primary qHTS for inhibitors of nuclear receptor binding SET domain protein 2 (NSD2) in an RCH-ACV wild type WT cells (2C) (AID 1645877); further: nearly all actives have a fitted effect of over 70% in size; further: potency means the concentration at half of the fitted maximal effect
# [10] = biological target: Calcium and integrin-binding protein 1 (Homo sapiens) (UniProt Q99828); assay: Confirmatory qHTS for Identification of Calcium Integrin Binding Protein 1 (CIB1) Competitor (AID 1508617); further: nearly all actives have a fitted effect of over 65% in size; further: potency means the concentration at half of the fitted maximal effect
# Procedure, shortened: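 Confirmatory qHTS measures displacement of a FITC-alphaIIb peptide (100 nM) from CIB1-GST (1 uM) by fluorescence polarization. Calcium-containing HEPES buffer, pH 7.4; two 15 min room-temperature incubations.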
# [11] = biological target: Cytochrome P450 2D6 (Homo sapiens) (UniProt P10635); assay: Cytochrome P450 family 2 subfamily D member 6 (CYP2D6) small molecule antagonists: luciferase biochemical (cell-free) qHTS assay (AID 1645840; active means well fitted curve in the direction sought with a large enough effect in the repeat runs; an effect the other way counts as inactive or inconclusive; further: nearly all actives have a fitted effect of over 55% in size; further: potency means the concentration at half of the fitted maximal effect; on activity change, negative = inhibition: series mostly up to about 57 µM)
# Sequence of Cytochrome P450 2D6 (Homo sapiens) (P10635 whole entry, looked up): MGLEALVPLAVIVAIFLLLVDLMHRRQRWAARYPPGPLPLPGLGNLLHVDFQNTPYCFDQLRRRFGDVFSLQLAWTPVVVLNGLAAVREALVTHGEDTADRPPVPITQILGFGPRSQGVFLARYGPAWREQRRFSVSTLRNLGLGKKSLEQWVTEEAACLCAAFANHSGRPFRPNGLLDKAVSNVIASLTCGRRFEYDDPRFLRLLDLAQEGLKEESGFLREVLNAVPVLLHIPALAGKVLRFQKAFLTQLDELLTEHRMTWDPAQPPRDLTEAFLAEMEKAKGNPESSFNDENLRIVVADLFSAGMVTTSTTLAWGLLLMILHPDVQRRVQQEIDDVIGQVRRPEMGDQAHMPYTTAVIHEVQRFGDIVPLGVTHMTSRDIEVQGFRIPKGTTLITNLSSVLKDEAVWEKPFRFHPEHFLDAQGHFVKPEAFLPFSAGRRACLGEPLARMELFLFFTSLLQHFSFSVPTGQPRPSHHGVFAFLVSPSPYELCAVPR
# Procedure, shortened: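 P450-Glo luminescent screen: recombinant CYP2D6 enzyme–proluciferin substrate mix preincubated with compound 10 min at room temperature, then NADPH regeneration added for 1 h at room temperature. Detection reagent added for 20 min; luciferin light read as relative luminescence units.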
# [12] = biological target: N-terminal Xaa-Pro-Lys N-methyltransferase 1 (Homo sapiens) (UniProt Q9BV86); assay: Confirmatory qHTS for Inhibitors of N-terminal methyltransferase 1 (NTMT1): MTaseGlo Assay (AID 1645874);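 further: luminescence from SAH made as NTMT1 methylates SPKRIA peptide using SAM; series mostly up to about 100 µM; nearly all actives have a fitted effect of over 65% in size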
# Sequence of N-terminal Xaa-Pro-Lys N-methyltransferase 1 (Homo sapiens) (Q9BV86 whole entry, looked up): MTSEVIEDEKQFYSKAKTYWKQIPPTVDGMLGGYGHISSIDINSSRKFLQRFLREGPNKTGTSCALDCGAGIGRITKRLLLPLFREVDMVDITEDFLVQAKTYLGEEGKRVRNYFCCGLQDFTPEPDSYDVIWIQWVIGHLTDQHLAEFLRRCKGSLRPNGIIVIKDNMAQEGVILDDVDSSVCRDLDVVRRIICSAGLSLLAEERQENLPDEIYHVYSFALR
# Procedure, shortened: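 Preincubation of NTMT1 (125 nM) plus SAM (100 uM) with test compounds lasted 15 min; methylation of 1 uM SPKRIA then proceeded 30 min in the dark at room temperature. Luciferase signal reported SAH produced.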
# [13] = biological target: Rap guanine nucleotide exchange factor 3 (Homo sapiens) (UniProt O95398); assay: Confirmatory qHTS for agonist of cAMP-regulated guanine nucleotide exchange factor 3 (EPAC1) (AID 1645881);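 further: EPAC1 catalysed release of BODIPY-GDP from Rap1B seen as fluorescence loss; nearly all actives have a fitted effect of over 75% in size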
# Sequence of Rap guanine nucleotide exchange factor 3 (Homo sapiens) (O95398 whole entry, looked up): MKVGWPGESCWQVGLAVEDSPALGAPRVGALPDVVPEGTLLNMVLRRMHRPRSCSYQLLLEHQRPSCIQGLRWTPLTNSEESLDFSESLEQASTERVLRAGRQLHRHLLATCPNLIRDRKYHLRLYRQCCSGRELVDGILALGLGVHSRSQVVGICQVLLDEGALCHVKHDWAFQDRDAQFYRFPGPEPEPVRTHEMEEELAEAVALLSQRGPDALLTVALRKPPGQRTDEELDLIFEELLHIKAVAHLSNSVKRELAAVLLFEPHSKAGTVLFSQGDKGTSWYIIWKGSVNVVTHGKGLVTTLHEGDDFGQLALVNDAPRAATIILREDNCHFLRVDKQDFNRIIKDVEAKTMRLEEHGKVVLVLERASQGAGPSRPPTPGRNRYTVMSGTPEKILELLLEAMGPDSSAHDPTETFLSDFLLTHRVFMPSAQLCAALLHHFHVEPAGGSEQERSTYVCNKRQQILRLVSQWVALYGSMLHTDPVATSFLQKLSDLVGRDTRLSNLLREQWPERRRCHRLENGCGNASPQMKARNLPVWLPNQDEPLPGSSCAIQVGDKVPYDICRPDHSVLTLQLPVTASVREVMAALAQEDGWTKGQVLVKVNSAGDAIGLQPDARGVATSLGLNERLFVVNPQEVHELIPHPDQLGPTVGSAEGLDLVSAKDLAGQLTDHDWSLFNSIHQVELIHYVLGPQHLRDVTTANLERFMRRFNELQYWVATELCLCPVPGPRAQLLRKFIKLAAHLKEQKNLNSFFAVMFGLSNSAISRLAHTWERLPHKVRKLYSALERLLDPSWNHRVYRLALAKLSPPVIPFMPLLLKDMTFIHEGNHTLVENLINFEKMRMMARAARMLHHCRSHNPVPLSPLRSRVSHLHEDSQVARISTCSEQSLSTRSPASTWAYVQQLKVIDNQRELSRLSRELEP
# [14] = biological target: Rap guanine nucleotide exchange factor 4 (Homo sapiens) (UniProt Q8WZA2); assay: Confirmatory qHTS for agonist of cAMP-regulated guanine nucleotide exchange factor 4 (EPAC2) (AID 1645884);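 further: nucleotide exchange releases bodipy-GDP from Rap1 and this lowers its fluorescence; nearly all actives have a fitted effect of over 65% in size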
# Sequence of Rap guanine nucleotide exchange factor 4 (Homo sapiens) (Q8WZA2 whole entry, looked up): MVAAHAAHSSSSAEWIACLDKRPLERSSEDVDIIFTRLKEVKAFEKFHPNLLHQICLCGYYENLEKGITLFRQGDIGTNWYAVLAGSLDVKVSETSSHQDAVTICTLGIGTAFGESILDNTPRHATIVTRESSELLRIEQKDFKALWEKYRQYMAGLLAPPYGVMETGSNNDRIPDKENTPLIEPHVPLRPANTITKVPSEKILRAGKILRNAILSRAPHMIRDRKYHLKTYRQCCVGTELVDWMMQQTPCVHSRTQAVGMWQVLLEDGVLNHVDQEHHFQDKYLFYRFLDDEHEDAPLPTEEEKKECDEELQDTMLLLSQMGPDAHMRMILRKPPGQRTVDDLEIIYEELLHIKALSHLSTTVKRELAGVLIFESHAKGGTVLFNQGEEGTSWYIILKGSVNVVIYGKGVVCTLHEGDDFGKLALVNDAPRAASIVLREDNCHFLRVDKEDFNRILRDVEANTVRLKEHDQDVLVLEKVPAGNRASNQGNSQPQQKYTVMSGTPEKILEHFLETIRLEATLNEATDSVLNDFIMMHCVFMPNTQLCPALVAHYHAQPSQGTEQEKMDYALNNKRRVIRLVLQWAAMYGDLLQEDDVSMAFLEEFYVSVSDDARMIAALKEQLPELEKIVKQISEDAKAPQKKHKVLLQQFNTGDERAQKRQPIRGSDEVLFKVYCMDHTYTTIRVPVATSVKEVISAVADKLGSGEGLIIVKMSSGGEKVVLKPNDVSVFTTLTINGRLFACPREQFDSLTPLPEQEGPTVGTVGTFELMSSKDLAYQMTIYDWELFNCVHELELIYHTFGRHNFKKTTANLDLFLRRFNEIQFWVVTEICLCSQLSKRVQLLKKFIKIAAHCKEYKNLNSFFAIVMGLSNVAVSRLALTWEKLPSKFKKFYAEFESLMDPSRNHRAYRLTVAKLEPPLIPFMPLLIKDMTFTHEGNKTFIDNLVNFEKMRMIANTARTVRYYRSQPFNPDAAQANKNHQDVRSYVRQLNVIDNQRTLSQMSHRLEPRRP
# [15] = biological target: Protein phosphatase 1D (Homo sapiens) (UniProt O15297); assay: Rhodamine-PBP qHTS Assay for Modulators of WT P53-Induced Phosphatase 1 (WIP1) (AID 1347425)
# Procedure, shortened: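 5 nM WIP1 + 10 uM Rh-PBP, 50 mM Tris pH 7.5, 30 mM MgCl2, 1 mM TCEP, 0.1 mM EGTA, BSA; cpds pinned, 1 hr RT; + 10 uM phosphopeptide; fluorescence 1-min reads x 11 min; delta = f1 - f0.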
# [16] = biological target: Calcium and integrin-binding protein 1 (Homo sapiens) (UniProt Q99828); assay: Validation qHTS for Identification of Calcium Integrin Binding protein 1 (CIB1) Competitor (AID 1508618)
# Procedure, shortened: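 Displacement of FITC-alphaIIb peptide (100 nM) from CIB1-GST (1 uM) is monitored by polarization in quantitative HTS format; buffer carries 5 mM CaCl2 and 125 mM NaCl at pH 7.4, incubations are at room temperature.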
# [17] = biological target: Rap guanine nucleotide exchange factor 3 (Homo sapiens) (UniProt O95398); assay: Confirmatory qHTS for antagonist of cAMP-regulated guanine nucleotide exchange factor 3 (EPAC1) (AID 1645880); further: potency means the concentration at half of the fitted maximal effect; nearly all actives have a fitted effect of over 55% in size
# Procedure, shortened: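 Nucleotide exchange uses 100 nM EPAC1, 250 nM RAP1B-BODIPY-GDP and 50 uM GDP, with compounds in a concentration-titration series. After 5 min at room temperature, fluorescence (480 nm ex/540 nm em) is read every 5 min for 30 min. Data are normalized to control ATA and DMSO.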
# [18] = biological target: Rap guanine nucleotide exchange factor 4 (Homo sapiens) (UniProt Q8WZA2); assay: Confirmatory qHTS for antagonist of cAMP-regulated guanine nucleotide exchange factor 4 (EPAC2) (AID 1645885); further: potency means the concentration at half of the fitted maximal effect; nearly all actives have a fitted effect of over 25% in size
smiles,measurement,setting,value
O=C(Nc1ccccc1)N1CCN(c2nc(-c3ccccc3)ns2)CC1,Potency,[1],inactive
NC(N)=N/N=C/c1ccccc1Cl,Potency,[1],inactive
CC(C)=C1C[C@@]2(C)C(=CC1=O)CC[C@@H](OC(=O)/C(C)=C/CO)[C@@H]2C,Potency,[1],inactive
NCCCC(=O)O,outcome,[2],inactive
same,outcome,[3],inactive
same,outcome,[4],inactive
same,outcome,Papain (Carica papaya),inactive
CC(C)c1c(O)ccc2c1CC[C@H]1C(C)(C)CCC[C@]21C,Potency,[1],inactive
CC1(C)CC[C@]2(C(=O)O)CC[C@]3(C)C(=CCC4[C@@]5(C)C[C@@H](O)[C@H](O)[C@@](C)(CO)C5CC[C@]43C)[C@@H]2[C@@H]1O (some centres undefined),Potency,[1],inactive
CCC(CC)C(=O)OC12C(OC(=O)C(C)C)C(C)C3(O)C(C=C(CO)CC4(O)C(=O)C(C)=CC43)C1C2(C)C (centres undefined),Potency,[1],inactive
O=[N+]([O-])c1ccc(Oc2ccc3c(c2)CCC(c2ccccc2)O3)nc1 (centres undefined),Potency,[1],inactive
CC1OC(OC2C(O)COC(O[C@@H]3[C@@H](O)[C@@H](O)[C@H](OC4C(OC(=O)[C@]56CCC(C)(C)CC5C5=CCC7[C@@]8(C)C[C@H](O)[C@H](OC9OC(CO)C(O)C(O)C9O)[C@@](C)(CO)C8[C@H](O)C[C@@]7(C)[C@]5(C)CC6)OCC(O)C4O)O[C@H]3C)C2O)C(O)C(O)C1O (some centres undefined),"activity change, negative = inhibition",[1],-1.65% [at 12.4 µM]
C/C=C(\C)C(=O)O[C@@H]1[C@@H](C)[C@]2(O)[C@@H]3C=C(C)C(=O)[C@H]3CC(CO)=C[C@H]2C2C(C)(C)[C@@]21OC(=O)C(C)CC (some centres undefined),Potency,[1],inactive
CN(C)C(CCOc1cccc2ccccc12)c1ccccc1 (centres undefined),Potency,[1],inactive
CO[C@@H]1[C@H](O)CCC2(CO2)[C@H]1[C@@]1(C)O[C@@H]1CC=C(C)C (some centres undefined),Potency,[1],inactive
CC(=O)OCC(=O)[C@@]12O[C@@H]1C[C@H]1[C@@H]3CC=C4C[C@@H](O)CC[C@]4(C)[C@H]3CC[C@@]12C,Potency,[1],inactive
COc1ccc(-c2c(C)nn3c(NCCN4CCOCC4)cc(C)nc23)cc1OC,Potency,[1],inactive
COc1cccc(CN(C(=O)CC(C)(C)C)[C@H]2C[C@H](C(=O)N3CCNCC3)N(Cc3ccc4c(c3)OCO4)C2)c1,Potency,[1],inactive
Oc1cccc(-c2c3nc(c(-c4cccc(O)c4)c4ccc([nH]4)c(-c4cccc(O)c4)c4nc(c(-c5cccc(O)c5)c5ccc2[nH]5)CC4)C=C3)c1,Potency,[5],1.58 µM (active)
same,outcome,[6],inactive
same,Potency,[7],11 µM (active)
same,Potency,[8],8.41 µM (active)
same,Potency,[9],8.41 µM (active)
COC1CC(=O)C23C(=O)NC(CC(C)C)C2C(C)C(C)=CC3/C=C(\C)CCCC1O (centres undefined),Potency,[1],inactive
C=C1CCC2C(C)(C)CCCC2(C)C1CC/C(C)=C\CO (centres undefined),Potency,[1],inactive
N#Cc1ccc(Nc2nc(-c3ccc(O)cc3O)cs2)cc1C(F)(F)F,Potency,[10],50.1 µM (active)
same,Potency,[11],5.35 µM (active)
same,Potency,[7],1.69 µM (active)
same,Potency,[12],inactive
same,Potency,[8],16.3 µM (active)
same,outcome,[13],inactive
same,outcome,[14],inactive
C=C1C(=O)OC2CC3(C)C(O)C(=O)C=C(C)C3CC12 (centres undefined),Potency,[1],inactive
C[C@@H](c1ccc2nccn2c1)n1nnc2ncc(-c3cnn(C)c3)nc21,Potency,[1],inactive
C/C=C/C1=CC2=C(CO1)C(=O)C(C)(OC(=O)c1c(C)cc(O)cc1OC)C(O)C2 (centres undefined),Potency,[1],inactive
C/C=C(\C)C(=O)OC1C(C)C2(O)C(C=C(CO)CC3(O)C(=O)C(C)=CC32)C2C(C)(C)C12OC(=O)C(C)C (centres undefined),Potency,[1],inactive
O=C(c1ccccc1)c1c(O)cc(O)cc1O[C@@H]1O[C@H](CO)[C@@H](O)[C@H](O)[C@H]1O,Potency,[10],inactive
same,Potency,[8],inactive
same,Potency,[9],inactive
CN[C@H]1CC[C@@H](c2ccc(Cl)c(Cl)c2)c2ccccc21,Potency,[5],inactive
same,outcome,[15],inactive
same,outcome,[2],inactive
same,outcome,[3],inactive
same,outcome,[16],inactive
same,Potency,[1],inactive
same,outcome,[4],inactive
same,Potency,[11],2.19 µM (active)
same,outcome,Papain (Carica papaya),inactive
same,Potency,[8],6.68 µM (active) and 9.34 µM (active)
same,Potency,[9],2.66 µM (active) and 9.34 µM (active)
Cc1ccc(-c2ncc[nH]2)cc1NC(=O)c1ccc(OCc2ccccn2)cc1,Potency,[1],inactive
CC1(CO)CC(O)[C@]2(C(=O)O)CCC34CC3(C=CC3[C@]5(C)C(CC[C@]34C)C(C)(CO)[C@@H](O)[C@H](O)[C@@H]5O)C2C1 (some centres undefined),Potency,[1],inactive
CCC(C)/C=C(C)/C=C/C1=CC2=C(Cl)C(=O)C(C)(OC(C)=O)C(=O)C2(O)C(OC)O1 (centres undefined),Potency,[1],inactive
C=C(CCC1C(C)(O)CCC2C(C)(C)C(O)CCC12C)C(O)CO (centres undefined),Potency,[1],inactive
CC(NCCCc1cccc(C(F)(F)F)c1)c1cccc2ccccc12 (centres undefined),Potency,[1],inactive
COC1C(O)C(OC2CCC3(C)C(CCC45CCC6C7(COC(=O)C7)OC4(O)C6(C)CCC35)C2)OC(C)C1OC1OC(CO)C(OC2OC(CO)C(O)C(O)C2O)C(O)C1O (centres undefined),Potency,[1],inactive
CC/C=C\CC1C(=O)C=CC1(CCCCC1CCC(=O)O1)OC(C)=O (centres undefined),Potency,[1],inactive
CCC(C)C(=O)OC1C(C)C2(O)C(C=C(CO)CC3(O)C(=O)C(C)=CC32)C2C(C)(C)C12OC(=O)C(C)C (centres undefined),Potency,[1],inactive
C=C1C(=O)O[C@@H]2C=C(COC(C)=O)CC/C=C(\CO)CC[C@@H]12,Potency,[1],inactive
O=C(O)CSc1cc(NS(=O)(=O)c2ccc(Br)cc2)c2ccccc2c1O,Potency,[10],12.6 µM (active)
same,Potency,[1],44.7 µM (active)
same,Potency,[8],7.28 µM (active)
same,Potency,[9],4.09 µM (active)
same,Potency,[17],84.9 µM (active)
same,outcome,[13],inactive
same,Potency,[18],47.8 µM (active)
Cn1sc(=O)n(Cc2ccccc2)c1=O,Potency,[10],7.94 µM (active)
same,Potency,[1],8.91 µM (active)
same,Potency,[8],7.28 µM (active) and 18.4 µM (active)
same,Potency,[9],2.58 µM (active) and 11.6 µM (active)
COc1nc2ccc(Br)cc2cc1[C@@H](c1ccccc1)[C@@](O)(CCN(C)C)c1cccc2ccccc12,Potency,[10],89.1 µM (active)
same,Potency,[11],7.56 µM (active)
same,Potency,[9],14.5 µM (active)
CC(C)(O)C1CC(=O)C2(C)C(CCC3(C)C(c4ccoc4)OC(=O)C4OC432)C12CCC(=O)OC2 (centres undefined),Potency,[1],inactive
CCC1C(=O)N(C)c2cnc(Nc3ccc(C(=O)NC4CCN(C)CC4)cc3OC)nc2N1C1CCCC1 (centres undefined),Potency,[10],inactive
same,Potency,[11],inactive
same,Potency,[7],2.13 µM (active)
same,Potency,[8],0.0073 µM (active)
same,Potency,[9],0.0082 µM (active)
